D2 PAM-1: human D2 receptor positive allosteric modulation; P14416; DiscoveRx D2 beta-arrestin cells, luminescence, 90 min; 100% = 57 uM dopamine signal; potentiation, % (no concentration beside the values); 360,000 compounds, 0.23% hits; AID 624464; in the data active = potentiation above about 50%; inconclusive = mostly about 30% to 49%
Target sequence (P14416 whole entry, looked up): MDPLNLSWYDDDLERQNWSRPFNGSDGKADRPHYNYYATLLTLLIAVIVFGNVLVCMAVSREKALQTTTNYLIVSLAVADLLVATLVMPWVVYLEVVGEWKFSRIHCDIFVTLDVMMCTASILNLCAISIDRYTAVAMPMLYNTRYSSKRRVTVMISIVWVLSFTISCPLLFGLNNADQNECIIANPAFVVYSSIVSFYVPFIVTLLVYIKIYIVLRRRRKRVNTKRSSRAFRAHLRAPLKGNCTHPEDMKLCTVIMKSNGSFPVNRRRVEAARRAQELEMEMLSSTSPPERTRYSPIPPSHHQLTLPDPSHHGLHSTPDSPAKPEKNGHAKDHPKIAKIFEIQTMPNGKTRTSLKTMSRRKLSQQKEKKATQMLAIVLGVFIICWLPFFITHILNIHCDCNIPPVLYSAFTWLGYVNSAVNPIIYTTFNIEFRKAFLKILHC
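PathHunter D2 cells, attached overnight at 37 deg C, received compound in DMSO plus dopamine at EC20 (50 nM final) for 90 min at 37 deg C. Beta-arrestin recruitment was read as luminescence after 1 h with detection reagent at ambient temperature.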
D2 ag-1: human D2 receptor agonism in beta-arrestin assay. P14416. DiscoveRx PathHunter D2 beta-arrestin, luminescence, 90 min; 100% = 57 uM dopamine signal. activation, % (test concentration not listed). 360,000 compounds, 0.084% hits. AID 624465; in the data active = activation above about 40%; inconclusive = between about 15% and that limit
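DiscoveRx PathHunter D2 beta-arrestin cells (2,100/well) attached overnight, then compound-stimulated 90 min at 37 C in HBSS/10 mM HEPES/0.1% Tween-20 buffer; beta-galactosidase complementation read by luminescence after 1 h at ambient temperature. Dopamine 57 uM final (EC100) as control.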
D2 ag-2: activates the human D2 dopamine receptor; P14416; HEK293 T-REx D2 cells, calcium flux agonist mode; activation, % at 2 µM; 340,000 compounds, 0.53% hits;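 active = activation over 3 SD above normal in the single-dose calcium agonist read, cut at about 30% in these data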; note: 0% is about no effect
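Agonism scored from kinetic calcium signal (1 read/sec, 180 s) following compound pin transfer, after a 10 s baseline. Cells: HEK293 Trex line expressing inducible D2 receptor coupled to calcium, dye-loaded after overnight culture at 30 C.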
D2 antag: antagonists of human D2 dopamine receptor; inhibition, % at 10 µM; HEK293 TREx D2 cells, calcium flux, dopamine EC80; AID 485344; 340,000 compounds, 2% hits; P14416; in the data active = inhibition above about 30%; inactive = below that, where a call was filed; note: 0% is about no effect
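Tetracycline-induced HEK293 TREx cells expressing D2 receptor forced-coupled to calcium signalling, loaded with no-wash calcium dye. Compounds added and calcium flux read 180 s, then dopamine added at EC80 and read a further 180 s.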
D2 PAM-2: positively modulates the human D2 dopamine receptor allosterically | P14416 | HEK293 T-REx D2, calcium flux, EC20 dopamine potentiation | potentiation, % at 10 µM | 340,000 compounds, 0.34% hits;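 active = potentiation over 3 SD above the plate norm, cut at about 30% in these data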; note: 0% is about no effect
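Cells plated with tetracycline inducer and held overnight at 30 C; calcium dye loaded 30–90 min at room temperature; baseline taken, compound added and read 180 s; EC20 dopamine then added and read 180 s.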
The depositor's hits bear a star; u = inconclusive; x = no result shown. The list is not random: actives were taken first. Their share in the collection is about 2.4%.

SMILES | D2 PAM-1 | D2 ag-1 | D2 ag-2 | D2 antag | D2 PAM-2
CCC1CCCCN1S(=O)(=O)c1ccc(NC(=O)c2snnc2C)cc1 (stereo unspecified) | -3 | 4 | 0 | -8 | 36*
Cc1ccc(NC(=O)COc2cccc3c2OC(C)(C)C3)c(O)c1 | -13 | -2 | -1 | 30* | -3
Cc1ccc(C)c(NC(=O)CSc2ncc3c(n2)-c2cc(Cl)ccc2N(Cc2ccccc2F)S3(=O)=O)c1 | x | x | 0 | x | -9
O=C(Nc1ccccc1)NC1CCN(Cc2c(F)cccc2Cl)CC1 | -22 | 2 | -1 | -13 | -21
O=C(NCCN1CCOCC1)c1cccc(NS(=O)(=O)c2ccc(Br)cc2)c1 | -16 | 1 | 0 | 33* | 8
O=C1c2ccccc2C(=O)c2c(Nc3ccc(CCO)cc3)ccc(O)c21 | -14 | 41* | 1 | 19 | -4
O=C(O)CCC(=O)CCC(=O)c1ccccc1 | -3 | 0 | 0 | 35* | -8
N/C(Cc1ccc(Cl)c(Cl)c1)=N\OC(=O)c1cccs1 | 81* | 15 | 1 | -18 | -3
O=C(NCc1nnc(SCC(=O)N2CCCC2)o1)c1c(F)cccc1Cl | 7 | -2 | -1 | -18 | 0
O=C(COC(=O)CNS(=O)(=O)c1ccc2ccccc2c1)Nc1ccccc1Sc1ccccc1 | 4 | 2 | 34* | 17 | -22
COc1ccc(S(=O)(=O)N2CCC(C(=O)NCCN3CCOCC3)CC2)cc1C | -10 | -4 | 1 | 34* | -4
COc1ccc(CCNC(=S)NC2CCN(Cc3ccccc3)CC2)cc1 | -19 | -2 | 1 | 71* | -29
COc1cc(-c2ccno2)ccc1S(=O)(=O)N1CCN(c2ccccc2)CC1 | x | x | x | x | 6
CC1CCN(CCCCOc2cccc(Br)c2)CC1 | -47 | -4 | 0 | 92* | -29
COc1ccccc1N1CCN(C2CCCN(S(=O)(=O)c3ccc(C)cc3)C2)CC1 (stereo unspecified) | -52 | -4 | 1 | 66* | -19
Brc1cccc(OCCN2CCOCC2)c1 | -72 | -5 | 1 | 2 | -11
Cc1ccc(S(=O)(=O)N(Cc2ccccc2)Cc2ccco2)cc1 | -7 | -5 | 0 | 33* | -10
CCNC(=O)C1(C)CCN(C(=O)c2cc(F)ccc2C)C1 (stereo unspecified) | -14 | -3 | x | x | x
O=CNC1(c2ccccc2)CCCCC1 | -10 | 0 | x | x | x
NC(=O)c1ccc(N2CCN(c3ccccc3O)CC2)c([N+](=O)[O-])c1 | 4 | 6 | -1 | -17 | 17
CC(=O)C1=C(C)NC(C)=C(C(C)=O)C1c1ccccc1 | 8 | 41* | 0 | -1 | 4
COc1ccc(-c2ccccc2)cc1NC(=O)[C@@H]1O[C@H](CO)[C@H](O)[C@H](O)[C@H]1O | -16 | -4 | x | x | x
C/C(=N/O)c1c(O)c(C)c(-c2ccccc2)n(-c2ccccc2)c1=O | 8 | -2 | 0 | -3 | 9
Cc1ccccc1S(=O)(=O)N(CC(O)CN1CCCCC1)c1ccccc1 (stereo unspecified) | -12 | -1 | 1 | 54* | -17
Cc1ccc(C(=O)N/N=C\C=C\c2ccccc2[N+](=O)[O-])cn1 | -4 | -3 | 2 | 47* | -31
SMILES | D2 PAM-1 | D2 ag-1 | D2 ag-2 | D2 antag | D2 PAM-2
COc1ccc(CC(=O)OCC(=O)NCc2ccco2)cc1 | -7 | 3 | 0 | 36* | -14
N/C(=N\OC(=O)c1ccc(Cl)cc1Cl)c1ccccn1 | 5 | 0 | 0 | -24 | 7
CN(C(=O)N1CCN(c2ccccn2)CC1)c1ccccc1 | 8 | 1 | 0 | 39* | -12
COc1ccc(N2CCN(CC(O)COc3ccc(C(C)(C)C)cc3)CC2)cc1 (stereo unspecified) | x | x | 9 | x | -2
Fc1ccc(CSc2nncn3c2cc2occc23)c(Cl)c1 | x | x | 1 | x | 1
O=CNC1CCCc2c1[nH]c1ccc(Cl)cc21 (stereo unspecified) | 77* | 5 | 2 | -13 | 5
Cc1ccc[n+](C(C)C(=O)Nc2ccc([N+](=O)[O-])cc2C)c1 (stereo unspecified) | -9 | -3 | -3 | 21 | -2
NNC(=O)CN1C(c2cccc(Cl)c2)=Nc2ccc(Br)cc2C1c1ccccc1 (stereo unspecified) | -42 | -1 | 1 | 34* | -21
Oc1cccc(-c2ccc3nccn3c2)c1 | -17 | -4 | x | x | x
O=Nc1ccc(NO)c2ccccc12 | -2 | u | x | x | x
Oc1cccc(Nc2ncnc3ccccc23)c1 | -10 | -2 | 0 | 51* | 3
CCN1CCN(c2cc(N3CCc4ccccc4C3)c(F)cc2[N+](=O)[O-])CC1 | -32 | -4 | 1 | 62* | -22
Cc1ccc(NC(=O)CN(C)C(=O)Cn2c(=O)oc3ccccc32)cc1 | -12 | 2 | 1 | -2 | 7
CC(C)C(C)(C#N)NC(=O)CSc1ncnc2sc(-c3ccccc3)cc12 (stereo unspecified) | -10 | 1 | 1 | 31* | -13
CCOc1ccc(/C=N/NC(=O)c2cc3c(OC)cc(OC)c(OC)c3[nH]2)cc1 | -2 | 11 | 0 | 56* | -20
CCCNC(=O)C(Cc1ccc(Cl)cc1)NC(=O)c1ccc(-c2ccccc2)cc1 (stereo unspecified) | 1 | 0 | 0 | -2 | -2
COc1ccc(N(CC(=O)Nc2ccc3c(c2)OCO3)S(=O)(=O)c2ccc(C)cc2)cc1OC | -12 | -1 | 1 | 54* | -28
CCN1C(=O)[C@H]2[C@@H](c3ccc(C)cc3)N[C@]3(CCCN(Cc4ccc(F)cc4)C3=O)[C@H]2C1=O | -4 | -6 | x | x | x
COc1cccc(C2CC(=O)Nc3c2c(=O)[nH]c2nc4ccccc4n32)c1 (stereo unspecified) | x | x | 0 | x | -6
O=C(NNS(=O)(=O)c1ccc(Cl)cc1)c1sccc1-n1cccc1 | -7 | -4 | x | x | x
CC(C)CNc1oc(-c2ccco2)nc1C#N | -26 | -3 | -1 | 6 | 36*
Cc1ccc(N2C(=O)c3ccccc3NC2C(C)Cc2ccc3c(c2)OCO3)cc1 (stereo unspecified) | -3 | -3 | 1 | 34* | -1
COc1ccc(CCN2C(=O)c3[nH]nc(-c4ccccc4O)c3C2c2cccc(OC)c2)cc1 (stereo unspecified) | x | x | -1 | x | 1
COc1ccccc1-c1c(C(F)(F)F)oc2c(CN3CCCCC3C)c(O)ccc2c1=O (stereo unspecified) | x | x | -1 | x | 2
O=C(c1ccsc1)N1CCCC(N2CCN(c3ccccc3F)CC2)C1 (stereo unspecified) | -31 | 1 | 12 | 0 | -11
CCN(C(C)=O)c1cnc(C=NNC(N)=S)c2ccccc12 | 57* | u | x | x | x
O=C(Nc1ccccc1C(F)(F)F)c1cc(-c2cccc(O)c2)on1 | -7 | 0 | 1 | -15 | -10
Cc1ccc(NC(=O)CS(=O)CC(=O)N(C2CCCC2)C(C)C(=O)NC2CCCCC2)cc1 (stereo unspecified) | -27 | -1 | 0 | 2 | 49*
